Where a name gives a salt, the structure may show the parent alone.
test system: Saccharomyces cerevisiae BY4741 SeMeCo community; experiment: z-score of subpopulation abundance vs DMSO median, subpopulation auxotrophic for HLU; higher = larger share of this subpopulation than in DMSO controls; conditions: 10 µM; 24 h; SM minimal medium; subpopulation (auxotrophy): HLU
Description: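 Fluorescent four-plasmid SeMeCo (self-establishing metabolically cooperating S. cerevisiae BY4741 community; plasmids pH-mRuby2, pL-mWasabi, pU-eCFP, pM-TagRFP657) was grown 24 h in minimal SM medium with each Selleck FDA-approved drug at 10 µM in 384-well plates. Cells were fixed and imaged by high-content confocal microscopy. For each auxotrophic subpopulation (and the prototroph), a z-score gives the deviation from the DMSO vehicle-control population median.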

Compound	z-score of subpopulation abundance
CO/N=C(\C(=O)N[C@@H]1C(=O)N2C(C(=O)O)=C(CSc3nc(=O)c(O)nn3C)CS[C@H]12)c1csc(N)n1 [Ceftriaxone Sodium Trihydrate]	2.14
C#C[C@]1(O)CC[C@H]2[C@@H]3CCc4cc(O)ccc4[C@H]3CC[C@@]21C [Ethinyl Estradiol]	-0.36
CC(C(=O)O)c1cccc(C(=O)c2ccccc2)c1 (stereo not given) [Ketoprofen]	0.39
N/C(=N\N=C\c1ccc(Cl)cc1)N/N=C/c1ccc(Cl)cc1 [Robenidine Hydrochoride]	0.81
O=C(CCCN1CC=C(n2c(=O)[nH]c3ccccc32)CC1)c1ccc(F)cc1 [Droperidol]	-0.09
CN(C)[C@@H](CCOc1cccc2ccccc12)c1ccccc1 [Dapoxetine HCl]	1.25
CC[C@@H]([C@H](C)O)n1ncn(-c2ccc(N3CCN(c4ccc(OC[C@@H]5CO[C@@](Cn6cncn6)(c6ccc(F)cc6F)C5)cc4)CC3)cc2)c1=O [Posaconazole]	14.4
CCn1cc(C(=O)O)c(=O)c2cc(F)c(N3CCN(C)CC3)cc21 [Pefloxacin Mesylate Dihydrate]	0.03
C=CCCCCCCCCC(=O)[O-].C=CCCCCCCCCC(=O)[O-].[Zn+2] [Zinc Undecylenate]	3.75
CC[N+](CC)(CC)CCOc1cccc(OCC[N+](CC)(CC)CC)c1OCC[N+](CC)(CC)CC [Gallamine Triethiodide]	0.07
N#CC(c1ccc(Cl)cc1)c1c(Cl)cc(-n2ncc(=O)[nH]c2=O)cc1Cl (stereo not given) [Diclazuril]	-0.02
CCN(CC)CC#CCOC(=O)C(O)(c1ccccc1)C1CCCCC1 (stereo not given) [Oxybutynin]	-0.2
COCCCC/C(=N\OCCN)c1ccc(C(F)(F)F)cc1 [Fluvoxamine maleate]	-0.3
Cc1cc(NS(=O)(=O)c2ccc(N)cc2)nc(C)n1 [sulfaisodimidine]	0.38
O=C(N[C@H](CO)[C@H](O)c1ccc([N+](=O)[O-])cc1)C(Cl)Cl [Chloramphenicol]	-0.24
CCCCC(F)(F)[C@@]1(O)CC[C@H]2[C@@H](CC(=O)[C@@H]2CCCCCCC(=O)O)O1 [Lubiprostone]	-0.93
C[C@@H](O)[C@H]1C(=O)N2C(C(=O)O)=C([C@H]3CCCO3)S[C@H]12 [Faropenem Sodium]	0.66
C#C[C@]1(O)CC[C@H]2[C@@H]3CCC4=CC(=O)CC[C@@H]4[C@H]3C(=C)C[C@@]21CC [Etonogestrel]	0.5
CCCCCCCCOc1ccccc1C(=O)Nc1ccc(C(=O)OCC[N+](C)(CC)CC)cc1 [Otilonium Bromide]	3.81
O=c1[nH]c(=O)n([C@H]2C[C@H](O)[C@@H](CO)O2)cc1I [Idoxuridine]	-0.57

Compound	z-score of subpopulation abundance
CCCc1nn(C)c2c(=O)[nH]c(-c3cc(S(=O)(=O)N4CCN(C)CC4)ccc3OCC)nc12 [Sildenafil Citrate]	0.14
Cc1ccsc1/C=C/C1=NCCCN1C [Morantel tartrate]	-0.25
C[C@H]1[C@H](NC(=O)/C(=N\OC(C)(C)C(=O)O)c2csc(N)n2)C(=O)N1S(=O)(=O)O [Aztreonam]	0.52
CC(=O)O[C@H]1C[C@@H]2CC[C@@H]3[C@H](CC[C@@]4(C)[C@H]3C[C@H]([N+]3(C)CCCCC3)[C@@H]4OC(C)=O)[C@@]2(C)C[C@@H]1N1CCCCC1 [Vecuronium Bromide]	-0.64
Cc1ncc([N+](=O)[O-])n1CCOC(=O)c1ccccc1 [Metronidazole Benzoate]	-1.28
COc1ncnc(NS(=O)(=O)c2ccc(N)cc2)c1OC [Sulfadoxine]	0.31
C[C@H](NCc1ccc(OCc2cccc(F)c2)cc1)C(N)=O [Safinamide Mesylate]	0.4
O=C(Nc1cc(Cl)cc(Cl)c1O)c1c(O)c(Cl)cc(Cl)c1Cl [Oxyclozanide]	-0.55
CC(C)NNC(=O)c1ccncc1 [Iproniazid]	0.8
CCN1CCN(C(=O)N[C@@H](C(=O)N[C@@H]2C(=O)N3C(C(=O)O)=C(CSc4nnnn4C)CS[C@H]23)c2ccc(O)cc2)C(=O)C1=O [Cefoperazone]	-0.34
CCCCCCCCCC(=O)NC1C(Oc2c3cc4cc2Oc2ccc(cc2Cl)C(OC2OC(CO)C(O)C(O)C2NC(C)=O)C2NC(=O)C(NC(=O)C4NC(=O)C4NC(=O)C(Cc5ccc(c(Cl)c5)O3)NC(=O)C(N)c3ccc(O)c(c3)Oc3cc(O)cc4c3)c3ccc(O)c(c3)-c3c(OC4OC(CO)C(O)C(O)C4O)cc(O)cc3C(C(=O)O)NC2=O)OC(CO)C(O)C1O (stereo not given) [Teicoplanin]	-0.15
CCn1cc(C(=O)O)c(=O)c2cc(F)c(N3CCN(C)CC3)cc21 [Pefloxacin Mesylate]	-0.54
CN(C)CCOc1ccc(/C(=C(/CCCl)c2ccccc2)c2ccccc2)cc1 [Toremifene Citrate]	1.1
C[N+]1(C)[C@@H]2CC[C@H]1C[C@@H](OC(=O)C(O)c1ccccc1)C2 (stereo not given in full) [Homatropine Methylbromide]	0
Nc1ccc(S(=O)(=O)Nc2cnc3ccccc3n2)cc1 [Sulfaquinoxaline sodium]	0.31
CCN(CC)CCNC(=O)c1cc(S(C)(=O)=O)ccc1OC [Tiapride Hydrochloride]	0.72
CC[C@H]1OC(=O)C[C@@H](O)[C@H](C)[C@@H](O[C@@H]2O[C@H](C)[C@@H](O[C@H]3C[C@@](C)(O)[C@@H](O)[C@H](C)O3)[C@H](N(C)C)[C@H]2O)[C@@H](CC=O)C[C@@H](C)C(=O)/C=C/C(C)=C/[C@@H]1CO[C@@H]1O[C@H](C)[C@@H](O)[C@@H](OC)[C@H]1OC [Tylosin]	0.34
Cc1c(-c2ccccc2)oc2c(C(=O)OCCN3CCCCC3)cccc2c1=O [Flavoxate HCl]	1.32
CN(C)CCCN1c2ccccc2CCc2ccc(Cl)cc21 [Clomipramine HCl]	-0.16
CCC(C)(C)C(=O)O[C@H]1C[C@@H](C)C=C2C=C[C@H](C)[C@H](CC[C@@H]3C[C@@H](O)CC(=O)O3)[C@H]21 [Simvastatin]	3.09
